D1 agonist – human D1 receptor agonism; P21728; HEK293 T-REx D1 cells, calcium flux, agonist mode; activation, % at 2 µM; 1% of 360,000 active; AID 504660
Target sequence (P21728 whole entry, looked up): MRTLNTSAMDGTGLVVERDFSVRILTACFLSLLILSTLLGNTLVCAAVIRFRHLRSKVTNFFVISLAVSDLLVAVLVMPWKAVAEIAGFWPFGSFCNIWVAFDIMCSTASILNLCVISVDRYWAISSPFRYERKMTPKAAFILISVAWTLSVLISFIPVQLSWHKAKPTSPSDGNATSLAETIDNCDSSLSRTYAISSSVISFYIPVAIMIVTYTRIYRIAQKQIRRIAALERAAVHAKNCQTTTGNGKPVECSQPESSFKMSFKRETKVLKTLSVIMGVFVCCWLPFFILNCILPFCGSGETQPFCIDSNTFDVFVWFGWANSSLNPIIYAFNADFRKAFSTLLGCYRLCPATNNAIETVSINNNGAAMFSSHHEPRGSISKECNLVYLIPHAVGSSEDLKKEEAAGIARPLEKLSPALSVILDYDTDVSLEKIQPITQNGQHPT
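Agonism was scored from calcium flux recorded over 180 s (1 read/s) after pintool compound addition, following a 10-cycle baseline. Cells were inducible force-coupled HEK293 TREx D1, plated overnight at 30 C and loaded with no-wash calcium dye.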
Glioma ERSR ind – inducers of ER stress response in human glioma cells; U87-MG GRP78 promoter luciferase reporter, 16 h; Potency, µM, usual class: activators; 0.02% of 420,000 active; active = well fitted activation curve with a large enough effect; also: series mostly up to about 76 µM; nearly all actives have a fitted effect of over 35% in size
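Stably transfected U87-MG glioma cells carrying a GRP78-based luciferase sensor; 16 h compound incubation. Luminescence end-point read 10 min after Bright-Glo addition at room temperature.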
TRHR agonist – TRH receptor (human) agonism. P34981. AID 493084. TRHR cells, calcium flux fluo-8, FDSS agonist mode. 0.18% of 360,000 active. activation, % at 2 µM
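Steps: seed TRHR cells overnight; add fluo-8 no-wash Ca dye, RT 30 min–1.5 h; record 10 s baseline; pin-transfer compounds; monitor fluorescence 1 cycle/s for the agonist window. Calcium increases flag candidate agonists.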
TRHR PAM – TRH receptor (human) allosteric enhancement; 0.66% of 360,000 active; enhancement, % at 2 µM; TRHR cells, fluo-8 calcium fluorescence, EC20 TRH enhancement; in the data active = enhancement above about 30%
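TRHR-expressing cells loaded with fluo-8 calcium dye were read kinetically (ex 480/em 530) during compound addition, then stimulated with an EC20 of TRH (10 nM final). Enhancement of the Gq-mediated intracellular calcium response was scored.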
D1 PAM – human D1 dopamine receptor positive modulation; 0.036% of 360,000 active; P21728; potentiation, % at 10 µM; AID 504651; HEK293 TREx D1 cells, calcium flux, dopamine EC20 potentiation; in the data active = potentiation above about 30%
D1 antagonist – human D1 dopamine receptor antagonism | P21728 | HEK293 TREx D1 cells, calcium flux, dopamine EC80; hits give low values | activity change, negative = inhibition, % at 10 µM | 3.2% of 360,000 active | AID 504652; in the data active = activity change below about -30%
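HEK293 T-REx cells expressing inducible, force-coupled D1 receptor; no-wash Ca dye, 30–90 min RT. Cmpd → 180 s read at 1 Hz → EC80 DA → 180 s read.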
Hits are given with their value; . = inactive; ? = inconclusive; / = no result shown; ! = not active in a repeat. The list is not random: actives were taken first. Their share in the collection is about 4%. Rule as the data show it, unless noted: active = activation above about 30%; inactive = the rest.

SMILES	D1 agonist	Glioma ERSR ind	TRHR agonist	TRHR PAM	D1 PAM	D1 antagonist
O=C(Nc1ccccc1)c1ccc2c(c1)CCN2S(=O)(=O)c1ccccc1	.	.	.	.	.	-32
COc1ccc(O[C@H]2C=C[C@@H](c3ccccc3)O[C@H]2COC(=O)CC/C(C)=N\OC[C@@H](O)[C@H]2O[C@H]3OC(C)(C)O[C@H]3[C@@H]2O)cc1	/	.	/	/	/	/
Cc1cccc(CS(=O)(=O)Cc2ccc(C(=O)NCc3ccc(F)cc3)o2)c1	.	.	.	.	.	.
CCOc1cc(/C=N/NC(=O)c2cccnc2)ccc1OC(=O)c1ccco1	.	.	.	.	.	.
Cn1c(N)c(C(=O)COC(=O)c2cccc(S(=O)(=O)N3CCCCC3)c2)c(=O)n(C)c1=O	.	.	.	.	.	.
COc1cc(/C=C/c2ccc3c(Br)cc(Br)c(O)c3n2)ccc1O	.	28µM	.	.	.	.
CC(C)N(CCNCC(O)COc1ccc(C(C)(C)c2ccccc2)cc1)C(C)C (configuration not stated)	63	.	.	.	.	.
CCN(CC)C(=O)CC(c1ccc(N(C)C)cc1)c1c(OC)cc(OC)c2ccc(=O)oc12 (configuration not stated)	.	.	.	.	.	.
O=C(NCC1OCCc2ccccc21)c1ccc(NC(=O)c2ccc(Cl)cc2Cl)cc1 (configuration not stated)	.	.	.	.	.	.
CC(=O)c1c(C)oc2ccc(NS(=O)(=O)c3ccc(F)cc3C)cc12	.	.	.	.	.	.
Cc1cc(C)c(NC(=O)Cn2c(=O)n(CCC(C)C)c(=O)c3cccnc32)c(C)c1	.	.	.	.	.	.
CC(=O)Oc1ccc(-c2ccc(C(=O)Nc3cccc(S(=O)(=O)N4CCOCC4)c3)cc2)cc1	.	.	.	.	.	-32
COc1ccc(-n2c(/C=C/c3cccc4ccccc34)nc3ccccc3c2=O)cc1OC	.	?	.	.	.	.
Cc1ccc(N(CC(=O)NCCc2ccc(Cl)cc2)S(=O)(=O)N(C)C)cc1	.	.	.	.	.	.
Cc1nc(CNS(=O)(=O)c2ccc3c(c2)CCCC3)cs1	.	.	.	.	.	-46
c1ccc(CCNCCCOc2cccc3ccccc23)cc1	50.3	.	.	.	.	.
Fc1ccc(-c2nnc(-c3ccc4ccccc4c3)o2)cc1	/	.	/	/	/	/
CC1CC(C)CN(C(=O)c2cccc(S(=O)(=O)NCc3ccccc3)c2)C1 (configuration not stated)	/	.	/	/	/	/
COc1cc(CNCCO)cc(Cl)c1OCc1ccc(Cl)cc1Cl	154	.	.	.	.	.
CC(=O)Nc1ccc(S(=O)(=O)NC2CCCCCC2)cc1	.	.	.	.	.	.
Cc1cc(C(=O)NN)c2cc(Br)ccc2n1	.	.	.	.	.	-34.7
NC1=NC(=Nc2ccc(Cl)cc2)c2ccccc21	.	.	.	.	.	-41.1
COc1ccc(-c2nc(SCC(=O)Nc3ccccc3)c(-c3ccc(F)cc3)[nH]2)cc1OC	.	.	.	.	.	-47
Cc1ccc(NC(=O)CN(C)C(=O)c2ccc(-n3cncn3)c([N+](=O)[O-])c2)cc1	.	.	.	.	.	-55
COc1ccc2c(c1OC)C(=O)OC2c1ccc(O)cc1 (configuration not stated)	/	.	/	/	/	/
SMILES	D1 agonist	Glioma ERSR ind	TRHR agonist	TRHR PAM	D1 PAM	D1 antagonist
Cn1cc(S(=O)(=O)N2CCCC2)cc1C(=O)NCc1ccc(Cl)cc1	.	.	.	.	.	-33.2
N=C1/C(=C\c2ccc(-c3ccc(C(=O)O)cc3)o2)C(=O)N=C2SC=C(c3ccccc3)N12	37.7	.	.	.	.	.
COc1ccccc1C(=O)Nc1ccnn1C1CCN(C(C)CSC)CC1 (configuration not stated)	.	.	.	.	.	-39.6
O=C(CCCN1CCC(O)(c2ccc(Br)cc2)CC1)c1ccc(F)cc1	70	.	.	.	.	-87
COc1cc2c(cc1OC)CN(Cc1ccc(F)cc1)CC2	.	.	.	.	.	.
COc1ccc(CCNC(=O)CN2C(=O)COc3ccc(S(=O)(=O)N4CCCC4)cc32)c(OC)c1	.	.	.	.	.	-86!
CCOC(=O)c1c(C)n(-c2ccc(C)cc2)c2ccc(OCC(O)CNCC3CCCO3)cc12 (configuration not stated)	60.2	.	.	.	.	.
Cc1cc(-c2ccc(C(C)C)c(S(=O)(=O)NCCN3CCC(C)CC3)c2)on1	44.2	.	.	.	.	.
